Bioassay records (PubChem)
This excerpt belongs to a sample that is enriched for hits.
GRP78 ERSR act: inducers of ER stress response in human glioma cells. Potency, µM, inactives show at the top dose activation, actives largely listed as activators. U87-MG GRP78 promoter luciferase reporter, 16 h. 0.02% of 420,000 active; also: series mostly up to about 76 µM; % of control where 0% means no effect; nearly all actives have a fitted effect of over 35% in size
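ERSR induction read as luciferase luminescence (Bright-Glo, 10 min at room temperature) in stably transfected human U87-MG glioma cells exposed to compounds for 16 h, using GRP78 as sensor.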
12-LOX inh: inhibitors of human 12S-lipoxygenase ALOX12. P18054. purified 12hLO, xylenol orange hydroperoxide absorbance. Potency, µM (titrated, usually from 108 µM), for inactives: at the highest dose activity change, negative = inhibition, usual class: inhibitors. 1.1% of 580,000 active. AID 1671190; also: % is scaled to controls: 0 for no effect and ±100 for the full control effect
Target sequence (P18054 whole entry, looked up): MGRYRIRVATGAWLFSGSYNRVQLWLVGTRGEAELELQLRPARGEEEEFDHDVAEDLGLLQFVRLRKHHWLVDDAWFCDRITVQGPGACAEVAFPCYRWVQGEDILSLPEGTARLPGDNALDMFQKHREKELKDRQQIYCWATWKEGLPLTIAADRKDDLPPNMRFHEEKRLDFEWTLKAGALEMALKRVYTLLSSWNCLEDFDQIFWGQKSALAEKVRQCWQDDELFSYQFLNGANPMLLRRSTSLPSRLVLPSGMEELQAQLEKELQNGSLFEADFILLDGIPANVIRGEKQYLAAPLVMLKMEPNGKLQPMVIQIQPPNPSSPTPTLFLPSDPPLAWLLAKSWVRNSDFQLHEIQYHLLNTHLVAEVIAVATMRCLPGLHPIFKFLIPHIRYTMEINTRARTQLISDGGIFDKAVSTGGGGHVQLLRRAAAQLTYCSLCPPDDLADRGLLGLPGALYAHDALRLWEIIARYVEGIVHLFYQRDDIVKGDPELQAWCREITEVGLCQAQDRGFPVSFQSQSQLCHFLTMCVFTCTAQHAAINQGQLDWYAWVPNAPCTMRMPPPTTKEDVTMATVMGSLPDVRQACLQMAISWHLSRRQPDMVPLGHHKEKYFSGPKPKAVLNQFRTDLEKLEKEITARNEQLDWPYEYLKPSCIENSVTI
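Purified human 12hLO at 150 nM in 25 mM Hepes, 0.01% Triton X-100, pH 7.0, preincubated 15 min at room temperature with compound. Reaction started with 40 uM arachidonic acid, 30 min at room temperature. Hydroperoxide measured by Fe-xylenol orange, 573/405 nm absorbance ratio.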
VDR inhibitor: inhibitors of human vitamin D receptor | 0.93% of 400,000 active | P11473 | Potency, µM, for inactives: max response, negative = inhibition, hits mostly inhibitors | VDR-SRC2-3 peptide fluorescence polarization, 2 h; also: % is scaled to controls: 0 for no effect and ±100 for the full control effect
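Compounds are added to VDR with labelled SRC2-3 coactivator peptide and held 2 h at room temperature. Inhibition of the VDR–peptide interaction is then read as a change in fluorescence polarization.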
G9a inh: blocks human histone lysine methyltransferase G9a. Q96KQ7. G9a H3K9 monomethylation, AlphaScreen, 2 h. Potency, µM (titrated, usually from 102 µM), for inactives: top-dose activity, negative = inhibition, usual class: inhibitors. 8.8% of 350,000 active. AID 504332; also: % is scaled to controls: 0 for no effect and ±100 for the full control effect; nearly all actives have a fitted effect of over 75% in size
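Step 1: enzyme (final 20 nM) with compound, 15 min RT. Step 2: substrate peptide 500 nM and SAM 20 uM, 2 h RT. Step 3: anti-H3K9me1 antibody and AlphaScreen beads, 10 min, then plate read.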
Sfp PPTase inh: blocks B. subtilis Sfp PPTase activity; 3.5% of 310,000 active; Potency, µM, without a hit: largest response in the series, negative = inhibition, actives largely listed as inhibitors; Biochemical Sfp PPTase activity, qHTS;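 also: the enzyme is Sfp with the accession as filed and its product quenches rhodamine fluorescence; 0% = enzyme reaction without inhibitor and -100% = no enzyme wells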
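After 15 min at room temperature with compound, 15 nM Sfp received 5 uM rhodamine-CoA plus 12.5 uM BHQ-2-ybbR (50 mM Hepes pH 7.6, 10 mM MgCl2). Rate came from the fluorescence difference over 30 min, ex 525/em 598 nm.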
* = called active by the depositor; ! = a repeat was not active; [ ] = another dose, or the depositor's remark. Calls follow the shape of the dose curve; as a rule, active = well fitted curve in the direction sought with a large enough effect; inconclusive = small, poorly fitted or top-dose-only effect, or another doubt; inactive = no such curve, though single readings can be large; an effect the other way counts as inactive or inconclusive. Potency is read from the fitted curve at half-maximal effect.

What do the screens show for `COc1ccccc1Nc1nc(N)nc(CN2CCN(c3cnccn3)CC2)n1`?
12-LOX inh: 29.6%

What do the screens show for `O=C(NC(=S)Nc1ccccc1N1CCOCC1)c1ccc(-c2cccc(Cl)c2)o1`?
GRP78 ERSR act: -2.9%; 12-LOX inh: 39.8µM*; VDR inhibitor: -18.2%; G9a inh: 22.1%[59 µM]; Sfp PPTase inh: -1.7%

Results for O=C(O)c1ccc(N/N=C/c2ccc(OC(=O)c3cccc(Cl)c3)cc2)cc1 ?
GRP78 ERSR act: -17.6%; 12-LOX inh: inconclusive; VDR inhibitor: -13.2%; G9a inh: 1.7%[12.7 µM]; Sfp PPTase inh: 39.8µM*

Results for CC(C)C[C@@H](C(=O)NC1CCN(Cc2ccccc2)CC1)N1Cc2ccccc2C1=O ?
12-LOX inh: -22.6%

How did COc1ccc(-n2cc(CNCCc3nc(C)cc(C)n3)c(-c3ccccc3Cl)n2)cc1 do in these assays?
GRP78 ERSR act: -1.1%; 12-LOX inh: -5.7%; VDR inhibitor: -2.0%; G9a inh: 8.1%; Sfp PPTase inh: -1.0%

Results for COc1ccc(CN2CCCC(C(=O)N3CCc4ccccc4C3)C2)cc1OC (stereo not drawn) ?
GRP78 ERSR act: -1.9%; 12-LOX inh: 0.708µM*!; VDR inhibitor: -19.6%; G9a inh: inconclusive; Sfp PPTase inh: -21.5%

What do the screens show for `COc1ccc(OCC(=O)Nc2ccc3c(c2)nc(CCN2CCOCC2)n3C)cc1`?
GRP78 ERSR act: -2.4%; 12-LOX inh: -1.1%; VDR inhibitor: -13.5%; G9a inh: 56.2µM*; Sfp PPTase inh: 13.6%

Results for CC1=Nc2ncnn2C(c2ccccc2)/C1=N\O (stereo not drawn) ?
GRP78 ERSR act: -1.0%; 12-LOX inh: -3.0%; VDR inhibitor: -2.3%; G9a inh: 50.1µM*; Sfp PPTase inh: -1.3%

How did COc1cccc(Nc2nc(-c3ccc(O)cc3)cs2)c1 do in these assays?
GRP78 ERSR act: 15.3%; 12-LOX inh: inconclusive; VDR inhibitor: -1.1%; G9a inh: 50.1µM*; Sfp PPTase inh: -1.8%

Results for C/C(CC(=O)Nc1ccc(N(C)C)cc1)=N\NC(=O)c1ccccn1 ?
GRP78 ERSR act: -3.5%; 12-LOX inh: 9.8%; VDR inhibitor: 4.0%; G9a inh: 50.1µM*; Sfp PPTase inh: -23.3%

Results for Cc1ccc(-n2c(Cn3nc(C(F)F)cc3C(F)F)n[nH]c2=S)cc1 ?
GRP78 ERSR act: 0.5%; 12-LOX inh: inconclusive; VDR inhibitor: 3.6%; G9a inh: 1.12µM*; Sfp PPTase inh: 13.1%

How did Fc1ccccc1C1c2cccn2CCN1C(=S)Nc1cccc(Br)c1 (stereo not drawn) do in these assays?
GRP78 ERSR act: -1.1%; 12-LOX inh: -2.1%; VDR inhibitor: -11.6%; G9a inh: inconclusive; Sfp PPTase inh: -15.3%

How did COc1ccc(-n2c(SCC(=O)N3CCN(c4ccccc4)CC3)nc3c(c2=O)SCC3)cc1 do in these assays?
GRP78 ERSR act: -0.1%; 12-LOX inh: 11.2%; VDR inhibitor: -0.5%; G9a inh: 44.7µM*; Sfp PPTase inh: 9.9%

How did COc1ccc(C(=O)NC(=S)Nc2cccnc2)cc1OC do in these assays?
GRP78 ERSR act: -1.8%; 12-LOX inh: -24.4%; VDR inhibitor: -10.0%; G9a inh: 50.1µM*; Sfp PPTase inh: -22.3%

How did C=CCNC(=O)CCNC(=O)N1CCN(C(=O)c2cc3ccccc3[nH]2)CC1 do in these assays?
12-LOX inh: 12.6%

Results for Cc1ccc(NC(=O)C(NC2CCCc3ccccc32)c2ccccc2)cc1Cl (stereo not drawn) ?
GRP78 ERSR act: -4.7%; 12-LOX inh: inconclusive; VDR inhibitor: 18.9%; G9a inh: 7.08µM*; Sfp PPTase inh: 44.7µM*

Results for Cn1c(=O)[nH]c(=O)c2c1nc(N1CCN(C/C=C/c3ccccc3)CC1)n2Cc1cccc(Cl)c1 ?
12-LOX inh: 0.2%

What do the screens show for `COC(=O)c1ccccc1NC(=O)NCc1ccco1`?
GRP78 ERSR act: -1.5%; 12-LOX inh: -4.3%; VDR inhibitor: -9.5%; G9a inh: -1.1%[59 µM]; Sfp PPTase inh: 13.4%

How did O=c1cc[nH]c2c(C(F)(F)F)cccc12 do in these assays?
GRP78 ERSR act: 4.6%; 12-LOX inh: 10.8%; VDR inhibitor: 32.8%; G9a inh: -6.2%[59 µM]; Sfp PPTase inh: 11.7%

What do the screens show for `COc1ccc(NC(=O)c2c(NCc3ccc(C)o3)sc3c2CCCCC3)c(OC)c1`?
GRP78 ERSR act: -4.6%; 12-LOX inh: inconclusive; VDR inhibitor: 2.3%; G9a inh: 13.1%[59 µM]

How did CCOC(=O)c1c(-c2ccc(C)o2)csc1NC(=O)CN1CCN(CC)CC1 do in these assays?
GRP78 ERSR act: -2.8%; 12-LOX inh: inconclusive; VDR inhibitor: -8.7%; G9a inh: 12.6µM*; Sfp PPTase inh: -15.8%

Results for C=CCNC(=S)NNC(=O)c1ccc(CSc2nc(C)cc(C)n2)cc1 ?
12-LOX inh: -5.8%

How did CC(=O)Nc1ccc(NC(=O)CCCCCN2C(=O)c3ccccc3C2=O)cc1 do in these assays?
GRP78 ERSR act: -4.5%; 12-LOX inh: -58.6%; VDR inhibitor: 20.0%; G9a inh: -1.7%[59 µM]; Sfp PPTase inh: 9.9%

What do the screens show for `O=C(Oc1ccc(C(=S)N2CCOCC2)cc1Cl)c1ccccc1F`?
GRP78 ERSR act: -0.8%; 12-LOX inh: -13.1%; VDR inhibitor: -29.1%; G9a inh: -8.7%[0.501 µM]; Sfp PPTase inh: 56.2µM*
